Source: PubChem BioAssay (Johns Hopkins Ion Channel Center)
KCNQ2 pot = enhances the rat KCNQ2 potassium channel; O88943; CHO-K1 KCNQ2, FluxOR thallium flux fluorescence; active compounds read high; B-score at 10 µM; hit rate 0.54% among 310,000; AID 2239;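 active = fluorescence ratio B-score at least 3 SD of library B-scores, with initial fluorescence B-score within 3 of them, cut at about 5.3 in these data; same plate scores as AID 2156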;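 note: B-score of peak minus minimum over baseline fluorescence ratio after K+ and Tl+ stimulus; positive B-score means potentiation of KCNQ2 with more thallium influx and brighter signal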
Target sequence (O88943 whole entry, looked up): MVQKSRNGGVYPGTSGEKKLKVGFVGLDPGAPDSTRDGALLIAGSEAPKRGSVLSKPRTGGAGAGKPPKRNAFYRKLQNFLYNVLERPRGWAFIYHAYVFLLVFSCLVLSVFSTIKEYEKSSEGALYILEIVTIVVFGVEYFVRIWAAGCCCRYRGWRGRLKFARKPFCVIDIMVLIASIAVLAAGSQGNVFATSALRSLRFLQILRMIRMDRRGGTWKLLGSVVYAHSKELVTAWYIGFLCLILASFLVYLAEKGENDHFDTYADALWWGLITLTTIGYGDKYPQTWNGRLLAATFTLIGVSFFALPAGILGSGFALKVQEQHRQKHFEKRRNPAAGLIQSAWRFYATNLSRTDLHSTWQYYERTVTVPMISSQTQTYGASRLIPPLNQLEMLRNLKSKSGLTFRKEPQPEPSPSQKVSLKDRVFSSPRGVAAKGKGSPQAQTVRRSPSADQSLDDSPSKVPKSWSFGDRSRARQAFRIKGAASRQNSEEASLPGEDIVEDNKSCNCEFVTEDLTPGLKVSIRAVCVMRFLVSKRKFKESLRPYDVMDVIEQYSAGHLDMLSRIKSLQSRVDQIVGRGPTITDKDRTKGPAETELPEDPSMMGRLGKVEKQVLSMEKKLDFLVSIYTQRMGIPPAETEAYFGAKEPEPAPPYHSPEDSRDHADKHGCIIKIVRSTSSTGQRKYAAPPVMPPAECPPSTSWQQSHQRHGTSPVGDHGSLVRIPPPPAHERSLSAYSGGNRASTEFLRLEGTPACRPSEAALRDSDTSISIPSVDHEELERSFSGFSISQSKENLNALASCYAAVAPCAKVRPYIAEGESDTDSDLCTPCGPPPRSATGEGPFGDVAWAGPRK
KCNQ2 block = KCNQ2 (rat) channel inhibition. CHO-K1 KCNQ2, FluxOR thallium flux, 20 min; active compounds read low. B-score at 10 µM. hit rate 1.1% among 310,000. AID 2156;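 active = fluorescence ratio B-score at most minus 3 library SDs, with starting brightness B-score within 2 library SDs, cut at about -5.5 in these data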
Large screens that a line does not name were inactive. In the library only some 1.6% were active in any assay of this set; here they are far more common.

Cn1cc(Br)c(C(=O)NC2CCCCCC2)n1	none
Cc1ccc(NC(=O)C2CCCN(S(=O)(=O)c3ccc(-n4cnnn4)cc3)C2)cc1 (centres undefined)	none
Cc1cc(N/N=C2\CC(C)CC(C)(C)C2)nc2ccccc12 (centres undefined)	KCNQ2 block -5.6
COc1ccc(CCN(C)Cc2nc(-c3cnccn3)no2)cc1OC	none
CCCCn1c(N)c(N(CC)C(=O)CSCC(=O)Nc2ccc(OC)cc2)c(=O)[nH]c1=O	none (no result: KCNQ2 pot)
CCC(=O)OCCNc1cc(Sc2nc3ccccc3s2)c2nonc2c1[N+](=O)[O-]	KCNQ2 block -7.54
COc1ccc(N2C(=O)CSC2c2cccc(F)c2)cc1 (centres undefined)	none (no result: KCNQ2 pot)
CCCCCN(C(=O)CSc1n[nH]c(-c2ccc(C)cc2)n1)c1c(N)n(CCCC)c(=O)[nH]c1=O	none
CC(C(=O)Nc1ccccc1)C(=O)Nc1ccccc1	none
Cc1noc(C)c1COc1cccc(C(=O)NCCc2c[nH]c3ccccc23)c1	none
Cn1cc(S(=O)(=O)N2CCN(c3cccc(C(F)(F)F)c3)CC2)c(=O)n(C)c1=O	none (no result: KCNQ2 pot)
COCCNC(=O)CSc1ccccc1C(=O)NCC1CCCCC1	none
CC1(C)Cc2ccccc2-c2nc(-c3ccccc3)oc(=O)c21	KCNQ2 block -7.87
O=C(NCc1cccnc1)c1cc(S(=O)(=O)N2CCCC2)c(Cl)cc1Cl	none (no result: KCNQ2 pot)
CCSc1nc2sc3c(c2c(=O)[nH]1)CC(C)(CC)OC3 (centres undefined)	none (no result: KCNQ2 pot)
O=C(CSc1nnc(SCc2ccc(Cl)cc2)s1)N/N=C/c1c(Cl)cccc1Cl	KCNQ2 pot 5.4
O=Nc1c(O)n(Cc2ccc(Cl)cc2)c2ccccc12	none (no result: KCNQ2 pot)
CCC(C)(C)C(=O)O[C@H]1C[C@@H](C)C=C2C=C[C@H](C)[C@H](CC[C@@H]3C[C@@H](O)CC(=O)O3)[C@H]21	none (no result: KCNQ2 pot)
O=C(c1cc(C(=O)NCCc2ccccc2)c(=O)n(CCc2ccccc2)c1)c1cc(Cl)ccc1O	KCNQ2 block -6.38
C=C(C)CCC(C)N1CCC(n2nccc2NC(=O)CCCc2ccccc2)CC1 (centres undefined)	none
CC(C)(C)OC(=O)NC(CCCCNC=O)C(=O)O (centres undefined)	KCNQ2 block -6.6
O=C1Cc2cc([N+](=O)[O-])ccc2N1c1c(Cl)cccc1Cl	none (no result: KCNQ2 pot)
CC1(C(=O)OCC(=O)Nc2nc(-c3ccc(F)c(F)c3)cs2)CC1(Cl)Cl (centres undefined)	none (no result: KCNQ2 pot)
O=C(Nc1cccc(Cl)c1)N1N=CCC1c1ccccc1 (centres undefined)	KCNQ2 block -6.2
O=c1c2c3c(sc2[nH]c(=S)n1Cc1ccco1)CCC3	none
CCn1c(SCc2c(Cl)cccc2Cl)nc2nc3c(cc2c1=O)CCCC3	KCNQ2 block -6.7
Cc1ccc(/C=N/n2c(-c3cccs3)n[nH]c2=S)cc1	none
Cc1nc(NC(=O)C2CCCC2)sc1Cc1ccc2c(c1)OCO2	none
Cc1cc(OC2CCCCC2)nc(-c2ccccc2O)n1	KCNQ2 block -5.8
COc1ccc(NC(=O)c2c[nH]n3c(=O)cc(C4CCN(C(=O)OC(C)(C)C)CC4)nc23)cc1Cl	KCNQ2 pot 6.3
NC(=O)NCCc1ccccc1	none
CCOc1ccc(S(=O)(=O)NCCC(=O)NCC(c2ccc(F)cc2)N2CCOCC2)cc1 (centres undefined)	none
Cc1ccccc1NC(=O)CSCc1nc(N)nc(Nc2ccccc2C)n1	KCNQ2 pot 5.7
CN(C)C(=O)c1c2c(nc3ccccc13)-c1ccccc1CC2	KCNQ2 block -6.1
CC(C)CO/C(=N/S(=O)(=O)c1ccccc1)c1ccccc1	none
O=C(NC(=S)Nc1sc2c(c1C(=O)O)CCCC2)c1ccccc1	none
O=C1C=CC(=O)N1N(c1ccccc1)c1ccccc1	KCNQ2 block -6.2
O=C(CSc1nc2ccccc2s1)N1c2ccccc2Sc2ccc(Cl)cc21	none (no result: KCNQ2 pot)
NC(=O)COC(=O)c1sc2ccccc2c1Cl	none
O=C(CN1CCN(c2ccccn2)CC1)Nc1ccccc1Br	none (no result: KCNQ2 pot)
O=C(CN(C1CCCCC1)S(=O)(=O)c1ccccc1)N1CCCC1	none (no result: KCNQ2 pot)
CC1(C)NC(=O)N(CCCOc2ccc(Br)cc2Cl)C1=O	none
Cc1ccc(S(=O)(=O)n2ccc3c2CCCC3=O)cc1	none (no result: KCNQ2 pot)
CC(=O)CN1Cc2ccccc2/C1=N\C(=O)Nc1ccccc1	none
CC(NC(=O)Nc1ccc(Cl)cc1)C1CCCO1 (centres undefined)	none (no result: KCNQ2 pot)
COc1cc(CNc2ccc(N3CCN(C(C)=O)CC3)cc2)ccc1OCc1ccccc1	none (no result: KCNQ2 pot)
Cc1ccc(OCCCCN(C)Cc2ccccc2)c(Br)c1	none (no result: KCNQ2 pot)
COc1ccc(Cc2nnc(NC(=O)C3CC(=O)N(c4ccccc4)C3)s2)cc1OC (centres undefined)	none
COc1ccc(C(=O)Nn2c(C)nc3ccccc3c2=O)c(OC)c1	none (no result: KCNQ2 pot)
O=C(/C=C/c1ccccc1Cl)Nc1ccccc1	none (no result: KCNQ2 pot)
COc1ccccc1CNCc1cc(OC)c(OC)cc1OC	none
Cc1ncc([N+](=O)[O-])n1CC(=O)N/N=C/c1ccc(F)cc1	none
Cc1cccc(-n2c(SCC(N)=O)nc3c(c2=O)C2(CCCC2)Cc2ccccc2-3)c1	KCNQ2 block -6.76
O=c1c2c3c(sc2nc2n1CCCCC2)C(O)CCC3 (centres undefined)	none
CC(C)N1CC(C(=O)Nc2ccc(F)c(Cl)c2)CC1=O (centres undefined)	none (no result: KCNQ2 pot)
CCS(=O)(=O)c1nc(S(=O)(=O)c2ccc(C)cc2)c(N2CCC(O)CC2)s1	none
COc1ccc(C2CC(c3cccs3)=Nc3ccccc3S2)cc1 (centres undefined)	KCNQ2 block -6
CCN(CC)C1CCN(C(=O)CCn2nnnc2CN2CCOCC2)C1 (centres undefined)	none (no result: KCNQ2 pot)
CCn1c2ccccc2c2cc(NC(=O)C(C)Oc3ccc(OC)cc3)ccc21 (centres undefined)	KCNQ2 block -6.2
CN(C)C1(CNC(=O)C2CCN(S(=O)(=O)c3cccc(C(F)(F)F)c3)CC2)CCCCC1	none
COc1cc(C)c(S(=O)(=O)NOCc2ccc([N+](=O)[O-])cc2)c(C)c1C	none
COC(=O)c1ccc(CC(=O)c2ccc(O)cc2O)o1	KCNQ2 block -5.8
Cc1cccc(C(=O)OC2CCOC2=O)c1C (centres undefined)	none (no result: KCNQ2 pot)
CCCCC(C(=O)NC1CCCC1)N(C(=O)c1snc(C(N)=O)c1N)c1ccc(F)cc1 (centres undefined)	none (no result: KCNQ2 pot)
CN(C(=O)COc1cc(=O)n(C)c2ccccc12)c1ccc(Cl)cc1	none (no result: KCNQ2 pot)
CCN(CC)S(=O)(=O)c1cc(-c2nnc(-c3ccc(Br)cc3)o2)ccc1Cl	KCNQ2 block -6.1
O=[N+]([O-])c1cc(O)c2ncccc2c1	KCNQ2 pot 10
O=C(NCC1CCCO1)c1cc2c([nH]c3ccccc32)c(-c2cccc(Br)c2)n1 (centres undefined)	KCNQ2 block -6.4
COc1ccc(C(CNC(=O)c2ccc3c(c2)C(=O)N(CCC(C)C)C3=O)N2CCOCC2)cc1 (centres undefined)	KCNQ2 block -5.75
CCc1cc2ccc(C)c(C)c2nc1SCC(=O)Nc1cc(C)on1	none
CC(C)Cn1c(-c2cc(Br)ccc2F)nc2c1c(=O)[nH]c(=O)n2CC(C)C	KCNQ2 block -6.46
CCCCOC(=O)Cn1c(=N)n(CCN2CCOCC2)c2ccccc21	none (no result: KCNQ2 pot)
Cc1ccc(/C(N)=N/OC(=O)Cc2ccccc2)cc1	none (no result: KCNQ2 pot)
Cc1cc2ccccn2c1C(=S)NC(=O)c1ccccc1	KCNQ2 pot 18.6
O=C(NCC1CCCO1)c1ccc(COc2ccccc2Br)cc1 (centres undefined)	KCNQ2 pot 5.3
C=CCSC1=N/C(=C\c2ccc3c(c2)OCO3)C(=O)S1	none
